Anthrax LF inh2: inhibitors of Bacillus anthracis lethal factor protease; P15917; multiplex microsphere protease cleavage assay, LF; inhibition, % at 10 µM; hit rate 0.12% among 360,000
Target sequence (P15917 whole entry, looked up): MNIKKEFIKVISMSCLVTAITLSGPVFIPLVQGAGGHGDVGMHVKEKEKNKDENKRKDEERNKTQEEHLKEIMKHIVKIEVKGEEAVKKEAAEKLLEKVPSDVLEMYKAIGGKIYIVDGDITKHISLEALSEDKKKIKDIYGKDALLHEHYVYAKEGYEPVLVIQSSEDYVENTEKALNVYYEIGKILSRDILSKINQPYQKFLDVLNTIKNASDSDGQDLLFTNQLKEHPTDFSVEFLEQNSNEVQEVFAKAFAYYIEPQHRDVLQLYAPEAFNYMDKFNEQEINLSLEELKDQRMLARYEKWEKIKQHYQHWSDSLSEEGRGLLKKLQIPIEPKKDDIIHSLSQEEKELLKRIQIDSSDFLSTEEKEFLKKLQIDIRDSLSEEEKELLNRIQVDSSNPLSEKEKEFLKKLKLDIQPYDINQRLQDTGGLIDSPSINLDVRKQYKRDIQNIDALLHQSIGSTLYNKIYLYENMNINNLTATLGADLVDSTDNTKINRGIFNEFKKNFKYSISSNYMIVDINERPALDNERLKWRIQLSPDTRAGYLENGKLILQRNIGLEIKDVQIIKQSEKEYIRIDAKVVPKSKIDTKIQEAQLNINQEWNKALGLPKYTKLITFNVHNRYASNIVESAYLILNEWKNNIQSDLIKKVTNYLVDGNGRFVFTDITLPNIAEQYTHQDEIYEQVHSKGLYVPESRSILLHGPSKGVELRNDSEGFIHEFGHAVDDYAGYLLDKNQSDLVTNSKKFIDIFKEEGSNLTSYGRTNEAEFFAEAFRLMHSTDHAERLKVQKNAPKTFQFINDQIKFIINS
CCHF vOTU inh: CCHFV vOTU protease inhibition. inhibition, % at 11.5 µM. Pep-AMC fluorescence. hit rate 0.55% among 370,000. AID 651958; in the data active = inhibition above about 30%
BoNT-A LC inh2: blocks Botulinum neurotoxin A light chain protease | multiplex microsphere protease substrate cleavage, flow cytometry | inhibition, % at 10 µM | hit rate 0.17% among 360,000 | AID 588499
Autofluor counter: counter-screen for toxin protease inhibitors: compound fluorescence; compound autofluorescence counterscreen, microsphere flow cytometry; stronger effect = higher value; fluorescence intensity (concentration not given with the values); hit rate 3.1% among 360,000; AID 624483; in the data active = fluorescence intensity above about 16000; inconclusive = no clear call, values can overlap the other calls
SARS 3CLpro inh: SARS-CoV 3CLpro protease inhibition; AID 1706; recombinant SARS-CoV 3CLpro, quenched FRET peptide cleavage; P0C6X7; inhibition, % at 6 µM; hit rate 0.14% among 290,000; in the data active = inhibition above about 12%
BoNT F protease: inhibitors of Botulinum neurotoxin F light chain protease; Multiplex microsphere protease cleavage assay, flow cytometry; inhibition, % at 10 µM; hit rate 0.22% among 360,000; in the data active = inhibition above about 35%, passing the limit was not always enough; inconclusive = no clear call, values can overlap the other calls
Numbers stand for hits; – = inactive; ? = inconclusive; · = no result shown. Sampled rows, rich in hits. Any-hit rate of the full collection: about 3.9%. Rule as the data show it, unless noted: active = inhibition above about 30%; inconclusive = no clear call, values can overlap the other calls; inactive = below that.

SMILES | Anthrax LF inh2 | CCHF vOTU inh | BoNT-A LC inh2 | Autofluor counter | SARS 3CLpro inh | BoNT F protease
CCOC(=O)C1CCCN(C(=O)C(=O)c2cn(CC(=O)N3CCOCC3)c3ccccc23)C1 (centres undefined) | – | – | – | 19022 | – | –
O=C(O)CCS(=O)(=O)Cc1cccc(Cl)c1 | – | – | – | 23460 | – | –
Cc1ccccc1CN(C)CCc1ccccn1 | – | – | – | – | – | –
O=C(Nc1ccc2c(c1)OCO2)c1cccc(S(=O)(=O)N2CCCC2)c1 | – | – | – | 21861 | – | –
COC(=O)C[C@@H]1CC[C@H]2[C@@H](COc3ccc(NC(=O)Nc4cccc(F)c4)cc3C(=O)N2C)O1 | · | – | · | · | · | ·
O[C@@H]1[C@@H](O)[C@H](n2c3ccc(Cl)cc3c3ccc4c5cc(Cl)ccc5[nH]c4c32)OC[C@H]1O | · | – | · | · | · | ·
COc1ccc(C(C(=O)NC(C)(C)C)n2c(=O)c(-c3ccco3)nc3ccccc32)cc1 (centres undefined) | · | – | · | · | · | ·
CC12CN3CC(C)(CN(C1)C3c1cccs1)C2O (centres undefined) | – | – | – | 17129 | – | –
CCOC(=O)C1CCN(C(=O)C(=O)c2cn(CC(=O)N3CCCCCC3)c3ccccc23)CC1 | 31 | – | 44 | – | – | –
COCCNC(=O)c1ccc(-n2c(SCc3cc(F)ccc3F)nc3ccccc3c2=O)cc1 | – | – | – | – | – | –
CCCOc1ccccc1Nc1nnc(C)c(=O)[nH]1 | – | – | – | 21083 | – | –
COc1cc(NC(=O)Nc2cccc(C(C)=O)c2)cc(OC)c1OC | – | – | – | 21687 | – | –
CCCCn1c(-c2ccoc2C)n[nH]c1=S | – | – | – | 23012 | – | –
Cc1cccc(C)c1-n1nnnc1SCSc1nnnn1-c1c(C)cccc1C | – | – | ? | 21580 | – | –
COc1ccc(CNC(=O)COc2ccc(S(=O)(=O)N3CCCCC3)cc2)cc1 | – | – | – | – | – | –
COc1ccc(N(CC(=O)N/N=C/c2ccc(-c3ccc([N+](=O)[O-])cc3)o2)S(=O)(=O)c2ccc(C)cc2)cc1Cl | 44 | – | 56 | – | – | 42
O=C(Nc1cccc(-c2nc3ccccc3[nH]2)c1)c1ccco1 | – | – | – | 25261 | – | –
O=C(O)c1ccc(NS(=O)(=O)c2ccc(Cl)cc2)cc1 | – | – | – | 21092 | – | –
CCCC(=O)OC12CCCN(C1)/C(=C/c1ccccc1)C2 (centres undefined) | · | – | · | · | · | ·
CCc1c(C)sc(NC(=O)OC)c1C(=O)N1CCCCC1 | – | – | – | – | – | –
CSc1nnnn1-c1c(C)cccc1C | – | – | – | – | – | –
CC(=NNC(=S)N1CCCCC1)c1ccccn1 | 87 | – | – | – | · | 73
COC(=O)c1cc(F)c(-n2cncn2)c(F)c1 | – | – | ? | 16245 | – | –
O=C(c1ccco1)N1CCN(c2ncnc3c2nnn3Cc2ccccc2Cl)CC1 | – | – | – | – | – | –
CCn1cc(C(C)NC(=O)COc2ccc(Cl)cc2C)c(C)n1 (centres undefined) | – | – | – | 23870 | – | –
SMILES | Anthrax LF inh2 | CCHF vOTU inh | BoNT-A LC inh2 | Autofluor counter | SARS 3CLpro inh | BoNT F protease
NCCc1nnc(SCC(=O)Nc2cccc(Cl)c2)o1 | – | – | – | – | – | –
CSc1ccccc1C(=O)Nc1cc(C)cc(C)c1 | – | – | – | – | – | –
C[C@H](O)[C@@H]1CN2CCc3c([nH]c4cccc(-c5ccc6c(c5)OCO6)c34)[C@@H]2C[C@@H]1N(C)C(=O)c1ccco1 | · | – | · | · | · | ·
O=C(Cn1nc(C(F)(F)F)c2c1CCCC2)NC1CCCC1 | – | – | – | 23402 | – | –
Cc1ccccc1NC(=O)OCCCN1C(=O)CCC12CCC(C)CC2 (centres undefined) | · | – | · | · | · | ·
CCCCOC(=O)n1c(SCC(=O)N(CC)CC)nc2ccccc21 | – | – | – | 24831 | – | –
COCCCNC(=O)C[C@H]1C[C@@]2(C(=O)OC)C(=C[C@H](C3CCCC3)O[C@@H]2C)N(CCC2=CCCCC2)C1=O | · | – | · | · | · | ·
CC(C)(C)OC(=O)N1CCC(C(=O)N2CCC[C@H]2C(=O)O)CC1 | – | – | – | 20337 | – | –
CN(CCO)c1cc(Sc2nc3ccccc3s2)c2nonc2c1[N+](=O)[O-] | – | – | – | 21417 | – | –
O=C(CSc1nnc(-c2ccccn2)n1-c1ccccc1)c1ccc2c(c1)OCO2 | · | – | · | · | · | ·
N#C/C(=C/c1ccc(N2CCCCCC2)o1)c1ccc(Cl)cc1 | – | · | – | 22830 | – | –
CC(C)(C)NC(=O)NC(=O)CN1CCN(S(=O)(=O)c2ccccc2)CC1 | – | – | – | 16805 | – | –
O=C(NC1CCCCN(Cc2ccc(OC(F)(F)F)cc2)C1=O)c1ccc2ccccc2c1 (centres undefined) | · | – | · | · | · | ·
COc1cccc(C2NC(=O)NC(C)=C2C(=O)Nc2ccc(C)cc2)c1OC (centres undefined) | – | – | – | – | – | –
CCOc1cc(NC(=S)Nc2cccc(OC)c2)c(OCC)cc1NC(=O)C(C)C | – | – | ? | 23255 | – | –
CCOc1ccc(-n2c(=S)sc3c(=O)[nH]c(SCC(=O)NCc4ccco4)nc32)cc1 | – | – | ? | 20051 | – | –
O=C(NCCc1c[nH]c2ccccc12)OCc1cn(-c2cccc(Cl)c2)nn1 | · | – | · | · | · | ·
CN(Cc1ccccc1)S(=O)(=O)c1cccc(C(=O)OCc2ccccc2)c1 | · | – | · | · | · | ·
CC12CCC3c4ccc(OCCCO)c([N+](=O)[O-])c4CCC3C1CCC2=O (centres undefined) | · | – | · | · | · | ·
Cc1nc2sc(C(c3ccc(Cl)cc3)N3CC(C)OC(C)C3)c(O)n2n1 (centres undefined) | – | – | – | – | – | 36
O=C(Nc1ccc(N2CCOCC2)cc1)c1ccc(S(=O)(=O)N2CCCCC2)cc1 | – | – | – | – | – | –
CN1C(=S)SC(C)(NO)C1(C)C (centres undefined) | – | · | – | 18153 | – | –
Cc1[nH]c2ccccc2c1/C=C(\C#N)C(=O)NC(C)c1ccccc1 (centres undefined) | – | – | – | 22234 | – | –
Nc1ccc2cc3ccccc3cc2c1 | – | – | – | – | · | –
Cc1cc(-c2n[nH]c(=S)n2N=Cc2cc(Br)ccc2F)n[nH]1 | · | – | · | · | · | ·
SMILES | Anthrax LF inh2 | CCHF vOTU inh | BoNT-A LC inh2 | Autofluor counter | SARS 3CLpro inh | BoNT F protease
Clc1ncccc1-c1nc2ccccc2n1Cc1ccccc1 | – | · | ? | 20310 | – | –
COc1ccc(CCC(=O)Nc2ccc(Br)cn2)cc1 | – | – | ? | 24589 | – | –
COC(=O)CSc1nc2nc(C)c(Br)cc2[nH]1 | – | – | – | – | – | –
COC(=O)[C@]12C[C@H](CC(=O)NCc3ccc(OC)c(OC)c3)C(=O)N(Cc3ccc(Cl)cc3Cl)C1=C[C@H](C(C)(C)C)O[C@@H]2C | · | – | · | · | · | ·
COc1ccccc1-c1cc(C(=O)NCCc2ccccc2)no1 | – | – | – | – | – | –
O=C(NN=Cc1ccc(-c2ccccc2)cc1)c1cc(-c2ccc(Cl)cc2)n[nH]1 | · | – | · | · | · | ·
CN(CC(=O)N1CCCc2c1c(=O)oc1ccc(O)cc21)Cc1ccccc1 | – | – | – | 20887 | – | –
COc1ccc(NC(C)C(=O)Nc2ccc(C#N)cc2)cc1Cl (centres undefined) | – | – | ? | 22894 | – | –
Cc1c(NC(=O)CSc2nncc3ccccc23)c(=O)n(-c2ccccc2)n1C | – | – | ? | 20089 | – | –
